Consider eight molecules from PubChem BioAssay (Tox21).

Experiment [1] concerns the target Aryl hydrocarbon receptor (Homo sapiens) (UniProt P35869). The experiment is described as follows: qHTS assay to identify small molecule that activate the aryl hydrocarbon receptor (AhR) signaling pathway (AID 743085). Also: nearly all actives have a fitted effect of over 15% in size. Also: potency is read from the fitted curve at half-maximal effect.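 As to activation: HG2L7.5c1 human HepG2 liver cells with stably integrated DRE-driven firefly reporter; series mostly up to about 70 µM.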 In outline:
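Stably transfected human liver carcinoma cells (HG2L7.5c1; 20 DRE-firefly luciferase) were incubated 5 h, dosed, and kept 24 h at 37C. Agonism was scored from increased luciferase luminescence.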

Experiment [2] is described as follows: qHTS assay to identify small molecule that activate the aryl hydrocarbon receptor (AhR) signaling pathway - cell viability counter screen (AID 743086).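 Also: HepG2 liver cells carrying the AhR DRE luciferase reporter; series mostly up to about 70 µM; nearly all actives have a fitted effect of over 45% in size.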 The gist of the method:
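HepG2-AhR-luc (HG2L7.5c1) cells, 4000/well, were preincubated 5 h at 37C, exposed to compound in qHTS format for 24 hr at 37C, then given CellTiter-Fluor for 30 min; viability was read as fluorescence in the reporter wells.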
(In general: qHTS replaces the single test concentration by a dilution series.)

Experiment [3] has as its target Peroxisome proliferator-activated receptor gamma (Homo sapiens) (UniProt P37231). Description: qHTS assay to identify small molecule agonists of the peroxisome proliferator-activated receptor gamma (PPARg) signaling pathway (AID 743094; active = well fitted activation curve with a large enough effect in the signal ratio in the repeat runs, not every such curve was filed as active; the % refers to the signal ratio). The gist of the method:
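GeneBLAzer PPARg UAS-bla HEK293H cells carrying a stably integrated beta-lactamase reporter were pre-incubated 5 h at 37C, then exposed to compounds in DMSO for 17 h at 37C; LiveBLAzer B/G FRET substrate was added for 1 h at room temperature and fluorescence read.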

A short description of experiment [4]: qHTS assay to identify small molecule antagonists of the peroxisome proliferator-activated receptor gamma (PPARg) signaling pathway - cell viability counter screen (AID 743194). Also: nearly all actives have a fitted effect of over 55% in size. The conditions noted are these: Potency: co-treated with 50 nM rosiglitazone. The gist of the method: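 PPARg-UAS-bla HEK293H cells were plated, rested 5 h at 37 C, then treated with compounds plus rosiglitazone (50 nM final) for 17 h at 37 C; viability was then read by CellTiter-Glo luminescence after 30 min at room temperature.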

Experiment [5] is described as follows: qHTS assay for small molecule agonists of the antioxidant response element (ARE) signaling pathway (AID 743202; active = well fitted activation curve with a large enough effect in the signal ratio in the repeat runs, not every such curve was filed as active; the % refers to the signal ratio; also: potency is read from the fitted curve at half-maximal effect). The gist of the method:
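Compounds delivered in DMSO to ARE-bla HepG2 cells (2,000 cells/well, pre-incubated 5 h) and left 16 h at 37 C. LiveBLAzer B/G FRET substrate then added for 2 h at RT before fluorescence reading.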

Experiment [6] can be described thus: qHTS assay for small molecule agonists of the antioxidant response element (ARE) signaling pathway - cell viability counter screen (AID 743203; calls by dose curve; also: nearly all actives have a fitted effect of over 55% in size). In outline: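 CellSensor ARE-bla HepG2 cells, 2,000 per well, rested 5 hrs at 37C/5% CO2, then exposed to compound in DMSO for 16 hrs; viability read as CellTiter-Glo luminescence after 30 min at room temperature, in the reporter wells.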

The nature of experiment [7]: qHTS assay for small molecule activators of the heat shock response signaling pathway - cell viability counter screen (AID 743209). Also: nearly all actives have a fitted effect of over 50% in size. In outline: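 CellSensor HSE-bla HeLa cells, plated overnight at 37 C/5% CO2, were exposed to compounds in DMSO for 5 h at 37 C. Viability was then read in the same wells by CellTiter-Glo luminescence after 30 min at room temperature.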

The nature of experiment [8]: qHTS assay for small molecule activators of the heat shock response signaling pathway (AID 743210; active = well fitted activation curve with a large enough effect in the signal ratio in the repeat runs, with a control signal flat, not every such curve was filed as active; the % refers to the signal ratio;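 also: HeLa cells with beta-lactamase reporter driven by heat shock elements; series mostly up to about 63 µM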). In outline: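 Reporter gene assay: HeLa cells stably bearing an HSE-bla construct, compound treatment 5 h at 37 C, LiveBLAzer substrate 2.5 h at RT, fluorescence intensity.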
Experiment [9] can be described thus: qHTS assay to identify small molecule agonists of the peroxisome proliferator-activated receptor delta (PPARd) signaling pathway - cell viability counter screen (AID 743211). Also: nearly all actives have a fitted effect of over 55% in size. The gist of the method: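 In the same wells used for beta-lactamase reporter measurement, cytotoxicity is scored by CellTiter-Glo. HEK293H PPARd-bla cells receive compound for 17 h at 37C following a 5 h settling period.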

Experiment [10] deals with Peroxisome proliferator-activated receptor delta (Homo sapiens) (UniProt Q03181). The experiment is described as follows: qHTS assay to identify small molecule agonists of the peroxisome proliferator-activated receptor delta (PPARd) signaling pathway (AID 743212; calls by dose curve). The gist of the method: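 A PPARd-bla HEK293H line with beta-lactamase under an Upstream Activator Sequence is treated with compounds at 37 C. Substrate loading for 2 h at room temperature precedes the fluorescence measurement.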

The nature of experiment [11]: qHTS assay to identify small molecule antagonists of the peroxisome proliferator-activated receptor delta (PPARd) signaling pathway - cell viability counter screen (AID 743213). Also: nearly all actives have a fitted effect of over 50% in size. The gist of the method: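 Same-well viability: cells pre-incubated 5 h, dosed with compound plus 300 nM L165041, kept 17 h at 37 C, FRET substrate 2 h RT, then CellTiter-Glo 30 min RT and luminescence.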

The target in experiment [12] is Peroxisome proliferator-activated receptor delta (Homo sapiens) (UniProt Q03181). Description: qHTS assay to identify small molecule antagonists of the peroxisome proliferator-activated receptor delta (PPARd) signaling pathway (AID 743215; active = well fitted inhibition curve with a large enough effect in the signal ratio in the repeat runs, not every such curve was filed as active; the % refers to the signal ratio;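 also: cells stimulated with agonist L165041 at 300 nM final during compound exposure; series mostly up to about 62 µM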). In outline:
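PPARd UAS-bla HEK293H cells were pre-incubated 5 h at 37 C, then given test compounds in DMSO plus agonist L165041 (300 nM final). After 17 h at 37 C, beta-lactamase FRET substrate was added; fluorescence read after 2 h at room temperature.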

The target in experiment [13] is Bile acid receptor (Homo sapiens) (UniProt Q96RI1). The experiment is described as follows: qHTS assay to identify small molecule antagonists of the farnesoid-X-receptor (FXR) signaling pathway (AID 743217; active = well fitted inhibition curve with a large enough effect in the signal ratio in the repeat runs, not every such curve was filed as active; the % refers to the signal ratio). In outline: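 FXR-UAS-bla HEK 293T cells pre-incubated 5 h at 37 °C, then exposed to compounds with chenodeoxycholic acid (50 uM final) for 16 h at 37 °C. Beta-lactamase reporter read by LiveBLAzer B/G FRET substrate fluorescence after 2 h at room temperature.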

Experiment [14] in a line: qHTS assay to identify small molecule agonists of the farnesoid-X-receptor (FXR) signaling pathway - cell viability counter screen (AID 743218). Also: nearly all actives have a fitted effect of over 45% in size. In outline:
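FXR-UAS-bla HEK 293T cells, plated 5 h at 37 C, were exposed to compounds for 16 h at 37 C. CellTiter-Glo was then added to the same wells as the bla readout; luminescence read after 30 min at room temperature.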

Experiment [15] has as its target Bile acid receptor (Homo sapiens) (UniProt Q96RI1). Description: qHTS assay to identify small molecule agonists of the farnesoid-X-receptor (FXR) signaling pathway (AID 743220; active = well fitted activation curve with a large enough effect in the signal ratio in the repeat runs, not every such curve was filed as active; the % refers to the signal ratio). In outline:
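Beta-lactamase reporter under UAS control in GeneBLAzer FXR HEK 293T cells (5000/well) measured with LiveBLAzer FRET substrate after 2 h at room temperature. Compound exposure lasted 16 h at 37C.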

Experiment [16] in a line: qHTS assay to identify small molecule antagonists of the farnesoid-X-receptor (FXR) signaling pathway - cell viability counter screen (AID 743221; active = well fitted cell-killing curve with a large enough effect in the repeat runs, not every such curve was filed as active; also: nearly all actives have a fitted effect of over 50% in size). The gist of the method:
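Here viability was scored by luminescence after CellTiter-Glo addition to wells already read for beta-lactamase. Prior treatment: compound plus CDCA (50 uM final), 16 h, 37 C, HEK 293T FXR-bla cells.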

Experiment [17] can be described thus: qHTS assay to identify small molecule agonists of the vitamin D receptor (VDR) signaling pathway - cell viability counter screen (AID 743224). Also: series mostly up to about 63 µM; nearly all actives have a fitted effect of over 50% in size. The gist of the method: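 VDR-bla cells were preincubated 4 h at 37C/5% CO2, then exposed to compounds for 16 h. After the 2 h room-temperature bla FRET read, CellTiter-Glo was added to the same wells and luminescence read after 30 min.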

Experiment [18] addresses Vitamin D3 receptor (Homo sapiens) (UniProt P11473). The experiment is described as follows: qHTS assay to identify small molecule antagonists of the vitamin D receptor (VDR) signaling pathway (AID 743223; active = well fitted inhibition curve with a large enough effect in the signal ratio in the repeat runs, not every such curve was filed as active; the % refers to the signal ratio). The gist of the method:
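Inhibition of agonist-driven VDR signalling is scored in VDR-bla cells: 3 nM final 1alpha,25-dihydroxyvitamin D3 plus compound, 16 h at 37C, then beta-lactamase detection by FRET substrate fluorescence after 2 h.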

Experiment [19] addresses Peroxisome proliferator-activated receptor gamma (Homo sapiens) (UniProt P37231). Description: qHTS assay to identify small molecule antagonists of the peroxisome proliferator-activated receptor gamma (PPARg) signaling pathway (AID 743191; calls by dose curve; also: series mostly up to about 63 µM; nearly all actives have a fitted effect of over 30% in size). The gist of the method: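 GeneBLAzer PPARg UAS-bla HEK293H cells carrying a UAS-driven beta-lactamase reporter were plated at 3000 cells/well, preincubated 5 h at 37C, then given compound for 17 h at 37C; LiveBLAzer B/G FRET substrate was read after 1 h at room temperature.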

For experiment [20], the target named is Vitamin D3 receptor (Homo sapiens) (UniProt P11473). The experiment is described as follows: qHTS assay to identify small molecule agonists of the vitamin D receptor (VDR) signaling pathway (AID 743222; calls by dose curve). The gist of the method:
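VDR-bla cells were plated 4 h at 37C/5% CO2, then exposed to compounds in DMSO for 16 h. After LiveBLAzer B/G FRET substrate addition and 2 h at room temperature, beta-lactamase reporter fluorescence was read.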

SMILES strings stand for the structures. Records with an inconclusive call do not appear. The source made the active and inactive calls. Unless noted, calls follow the shape of the dose curve; as a rule, active = well fitted curve in the direction sought with a large enough effect in the repeat runs; inconclusive = weak or mixed curves; inactive = no such curve, though single readings can be large; an effect the other way counts as inactive or inconclusive.

Chain of Peroxisome proliferator-activated receptor gamma (Homo sapiens) (P37231 whole entry, looked up): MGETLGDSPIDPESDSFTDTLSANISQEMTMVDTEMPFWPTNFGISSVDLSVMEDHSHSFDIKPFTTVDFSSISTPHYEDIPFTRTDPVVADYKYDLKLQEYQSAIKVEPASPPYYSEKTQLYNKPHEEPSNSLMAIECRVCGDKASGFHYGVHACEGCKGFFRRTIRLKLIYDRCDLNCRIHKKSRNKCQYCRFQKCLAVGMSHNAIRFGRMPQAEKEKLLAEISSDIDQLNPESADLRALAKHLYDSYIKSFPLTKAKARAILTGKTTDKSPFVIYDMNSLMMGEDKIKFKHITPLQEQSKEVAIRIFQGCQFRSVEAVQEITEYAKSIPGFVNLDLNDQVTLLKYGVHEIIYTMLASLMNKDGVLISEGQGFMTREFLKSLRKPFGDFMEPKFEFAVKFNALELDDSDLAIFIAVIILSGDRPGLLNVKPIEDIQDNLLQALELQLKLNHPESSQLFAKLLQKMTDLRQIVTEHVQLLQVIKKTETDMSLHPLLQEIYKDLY
Chain of Aryl hydrocarbon receptor (Homo sapiens) (P35869 whole entry, looked up): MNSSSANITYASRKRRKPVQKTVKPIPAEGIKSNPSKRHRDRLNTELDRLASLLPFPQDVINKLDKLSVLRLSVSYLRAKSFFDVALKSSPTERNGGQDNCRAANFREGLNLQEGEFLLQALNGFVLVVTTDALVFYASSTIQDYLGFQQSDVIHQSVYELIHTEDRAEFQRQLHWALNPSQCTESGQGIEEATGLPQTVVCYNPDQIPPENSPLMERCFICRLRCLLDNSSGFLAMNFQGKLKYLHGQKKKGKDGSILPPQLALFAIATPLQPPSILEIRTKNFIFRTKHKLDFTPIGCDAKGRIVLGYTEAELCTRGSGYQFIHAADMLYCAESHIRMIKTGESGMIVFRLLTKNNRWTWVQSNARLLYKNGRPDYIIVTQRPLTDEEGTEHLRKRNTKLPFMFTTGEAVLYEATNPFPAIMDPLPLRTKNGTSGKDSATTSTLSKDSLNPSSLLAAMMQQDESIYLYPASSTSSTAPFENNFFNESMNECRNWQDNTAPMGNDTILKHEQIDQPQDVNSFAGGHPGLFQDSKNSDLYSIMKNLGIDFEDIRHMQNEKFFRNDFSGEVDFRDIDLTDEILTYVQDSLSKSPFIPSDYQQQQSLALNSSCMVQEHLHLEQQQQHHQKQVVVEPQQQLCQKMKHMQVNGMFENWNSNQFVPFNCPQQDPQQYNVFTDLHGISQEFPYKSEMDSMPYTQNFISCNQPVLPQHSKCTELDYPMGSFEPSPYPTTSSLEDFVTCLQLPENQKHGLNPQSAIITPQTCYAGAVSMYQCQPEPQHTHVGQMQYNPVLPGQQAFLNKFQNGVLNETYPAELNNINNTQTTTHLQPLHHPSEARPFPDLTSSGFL
Chain of Peroxisome proliferator-activated receptor delta (Homo sapiens) (Q03181 whole entry, looked up): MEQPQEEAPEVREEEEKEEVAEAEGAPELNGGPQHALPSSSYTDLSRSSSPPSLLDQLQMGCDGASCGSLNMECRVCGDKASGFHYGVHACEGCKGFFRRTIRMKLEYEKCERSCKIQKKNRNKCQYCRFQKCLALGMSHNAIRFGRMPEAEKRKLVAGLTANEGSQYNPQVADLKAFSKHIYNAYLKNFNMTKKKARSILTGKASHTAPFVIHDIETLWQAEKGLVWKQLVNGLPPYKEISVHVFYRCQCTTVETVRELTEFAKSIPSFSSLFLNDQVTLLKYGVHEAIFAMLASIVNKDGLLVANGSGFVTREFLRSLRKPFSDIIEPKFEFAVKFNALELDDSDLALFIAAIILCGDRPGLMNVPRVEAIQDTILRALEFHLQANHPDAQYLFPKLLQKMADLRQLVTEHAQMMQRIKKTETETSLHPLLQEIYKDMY
Chain of Vitamin D3 receptor (Homo sapiens) (P11473 whole entry, looked up): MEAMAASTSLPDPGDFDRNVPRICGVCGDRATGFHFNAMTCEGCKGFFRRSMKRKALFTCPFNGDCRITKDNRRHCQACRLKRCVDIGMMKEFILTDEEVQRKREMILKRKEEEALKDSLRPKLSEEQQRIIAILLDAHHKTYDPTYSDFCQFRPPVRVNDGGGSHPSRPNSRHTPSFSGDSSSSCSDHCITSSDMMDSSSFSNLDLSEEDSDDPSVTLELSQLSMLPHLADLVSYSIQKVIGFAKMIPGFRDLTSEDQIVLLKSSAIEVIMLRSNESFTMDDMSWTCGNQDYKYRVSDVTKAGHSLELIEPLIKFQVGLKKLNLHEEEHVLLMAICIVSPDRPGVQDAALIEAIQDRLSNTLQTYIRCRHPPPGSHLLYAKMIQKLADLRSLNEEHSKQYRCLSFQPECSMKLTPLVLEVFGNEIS
Chain of Bile acid receptor (Homo sapiens) (Q96RI1 whole entry, looked up): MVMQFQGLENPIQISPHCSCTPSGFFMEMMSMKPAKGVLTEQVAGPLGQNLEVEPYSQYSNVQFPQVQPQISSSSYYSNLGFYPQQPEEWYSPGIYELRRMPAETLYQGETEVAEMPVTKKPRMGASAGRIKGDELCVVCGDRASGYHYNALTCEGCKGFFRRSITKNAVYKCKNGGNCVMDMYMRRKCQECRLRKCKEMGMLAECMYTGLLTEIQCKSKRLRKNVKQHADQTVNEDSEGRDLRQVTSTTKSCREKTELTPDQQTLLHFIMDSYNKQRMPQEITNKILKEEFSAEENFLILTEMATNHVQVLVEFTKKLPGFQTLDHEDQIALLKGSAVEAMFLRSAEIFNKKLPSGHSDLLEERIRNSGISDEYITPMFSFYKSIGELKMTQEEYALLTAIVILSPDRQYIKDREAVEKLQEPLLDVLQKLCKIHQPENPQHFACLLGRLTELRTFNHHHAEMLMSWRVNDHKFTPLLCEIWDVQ

Regarding `NNCc1ccccc1`, the figures for the Potency in experiment [1] and in experiment [5] were 55.5 µM (active) and 5.55 µM (active), respectively. Moreover, the Potency entry in experiment [2], in experiment [4], in experiment [6], in experiment [7], in [8] and in experiment [9] was “inactive” in each case. Moreover, the Potency result in experiment [11], in experiment [12], in experiment [14], in experiment [16] and in experiment [17] was “inactive” throughout. Moreover, the call in experiment [3], in [10], in [13] and in [15] was inactive.
With `OP(O)c1ccccc1`, the Potency result in experiment [1], in experiment [2], in [4], in [5], in experiment [6] and in experiment [7] was “inactive” each time. For the same molecule, the Potency result in experiment [8], in [9], in experiment [11], in experiment [12], in experiment [14] and in experiment [16] was “inactive” each time. Besides, the Potency result in experiment [17] is “inactive”. The molecule was called inactive in experiment [3], in experiment [10], in [13], in experiment [15] and in experiment [18].
Consider `CCOC(=O)C(Cl)Cc1cc(-n2nc(C)n(C(F)F)c2=O)c(F)cc1Cl` (configuration not stated), for which the Potency entry in [1], in experiment [2], in [19], in experiment [4], in [6] and in experiment [7] was “inactive” throughout. The Potency entry in experiment [8], in experiment [9], in [11], in experiment [12], in experiment [16] and in experiment [17] was “inactive” each time. For the same molecule, the molecule was classed as inactive in experiment [3], in experiment [10], in [15], in [20] and in [18].
As to `O=C(Cl)C(Cl)Cl`, the Potency entry in experiment [1], in experiment [2], in experiment [4], in [5], in experiment [6] and in [7] was “inactive” each time. Besides, the Potency entry in [8], in experiment [9], in [11], in [12], in [14] and in experiment [16] was “inactive” in each case. In addition, the Potency result in [17] is “inactive”. Also, the call in experiment [3], in experiment [10], in [20] and in [18] was inactive.
With `CN(C)CCc1c[nH]c2cccc(OP(=O)(O)O)c12`, the Potency result in experiment [1], in experiment [2], in [19], in experiment [4], in [5] and in [7] was “inactive” throughout. In addition, the Potency entry in experiment [8], in experiment [9], in experiment [11], in experiment [12], in experiment [14] and in experiment [16] was “inactive” each time. In addition, in [17], the Potency result is “inactive”. The call in experiment [3], in experiment [10], in [13] and in experiment [15] was inactive.
As for `CC(C)(O)C(Cl)(Cl)Cl`, the Potency entry in experiment [1], in experiment [2], in experiment [19], in experiment [4], in experiment [5] and in experiment [6] was “inactive” throughout. Besides, the Potency entry in [11], in experiment [14] and in [16] was “inactive” throughout. For the same molecule, the molecule was called inactive in experiment [3], in experiment [10], in experiment [13], in [15], in experiment [20] and in [18].
Regarding `C=CC1(C)OC(=O)N(c2cc(Cl)cc(Cl)c2)C1=O` (configuration not stated), the Potency entry in [1], in experiment [2], in [4], in experiment [5], in experiment [6] and in experiment [7] was “inactive” throughout. In addition, the Potency entry in [8], in experiment [9], in [11], in experiment [12], in experiment [14] and in experiment [16] was “inactive” in each case. Further, the Potency entry in [17] is “inactive”. Also, the molecule was called inactive in [3], in experiment [10], in experiment [13], in experiment [15], in experiment [20] and in experiment [18].
On to `CCN(CC)CCOC(=O)C(O)(c1ccccc1)c1ccccc1`, for which the Potency entry in experiment [1], in [2], in experiment [19], in experiment [4], in [6] and in experiment [7] was “inactive” in each case. Also, the Potency result in experiment [8], in [9], in experiment [11], in experiment [12], in experiment [14] and in experiment [16] was “inactive” throughout. In addition, in [17], the Potency entry is “inactive”. Moreover, the molecule was called inactive in experiment [3], in [10], in experiment [13] and in experiment [15].
